PubChem BioAssay AID1159580 (chemical genetic matrix, 2015)
The whole screen tested about 5,500 compounds, of which about 2,000 (36%) were called active. About 18% were inconclusive and are not listed. Cut-off read from the data, not from the text of the source: active = normalized growth mostly below about 0.91 (no sharp cut-off); inconclusive = no clear call, values can overlap the other calls; inactive = mostly above about 0.92. This is one part of the list.

Assay: chemical genetic growth profiling, strain panel (AID 1159580);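 note: tested at 20 µM; growth read once vehicle control cultures reached saturation at 30 °C; 1 = growth at the plate median or of vehicle wells; lower values mean less growth of the strain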
Conditions: S. cerevisiae deletion strains, growth OD

Measured: normalized growth

C#C[C@@H]1CC2C3CCC4=C[C@@H](OC(C)=O)CCC4C3CC[C@]2(C)[C@H]1OC(C)=O (stereo partly drawn)
inactive: locus YHR030C, strain SLT2, stronger effect = lower value 1 | locus YHR079C, strain IRE1, stronger effect = lower value 0.929 | locus YJL095W, strain BCK1, stronger effect = lower value 0.951 | locus YJR066W, strain TOR1, stronger effect = lower value 0.947 | locus YLR113W, strain HOG1, stronger effect = lower value 0.912 | locus YNL183C, strain NPR1, stronger effect = lower value 0.903 | locus YOR231W, strain MKK1, stronger effect = lower value 0.946 | locus YPL256C, strain CLN2, stronger effect = lower value 0.936
